# Inconclusive results are not listed. Active and inactive are the calls of the source. Unless noted, calls come from the whole dose curve; as a rule, active = well fitted curve in the direction sought with a large enough effect; inconclusive = small, poorly fitted or top-dose-only effect, or another doubt; inactive = no such curve, though single readings can be large; an effect the other way counts as inactive or inconclusive.
# Legend:
# [1] = AP1 Signaling Pathway (AID 357; active = well fitted curve in either direction with a large enough effect, not every such curve was filed as active; note: % is set by controls: 0 for no effect and ±100 for the full control effect); conditions: ME-180 AP-1-bla reporter, EGF-induced, beta-lactamase ratio, 5 h; at 7.69 µM (top of the series) unless noted
# Outline: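 ME-180 cells with beta-lactamase reporter under AP-1 response element, stimulated with EC50 EGF; compounds tested in titration series, 5 h at 37 °C. CCF4 substrate added 2.5 h at room temperature; 460/530 nm emission ratio gave %activity and AC50.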
# [2] = target: Glucocorticoid receptor (Homo sapiens) (UniProt P04150); assay: GR-GFP Redistribution (AID 450;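 active = compounds whose dose series gives a full or clear partial fitted curve of increased nuclear translocation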; note: potency is the fitted concentration of half-maximal effect); conditions: U2OS GR-GFP nuclear translocation, laser cytometry, 2 h
# Chain of Glucocorticoid receptor (Homo sapiens) (P04150 whole entry, looked up, the tested form may be a part): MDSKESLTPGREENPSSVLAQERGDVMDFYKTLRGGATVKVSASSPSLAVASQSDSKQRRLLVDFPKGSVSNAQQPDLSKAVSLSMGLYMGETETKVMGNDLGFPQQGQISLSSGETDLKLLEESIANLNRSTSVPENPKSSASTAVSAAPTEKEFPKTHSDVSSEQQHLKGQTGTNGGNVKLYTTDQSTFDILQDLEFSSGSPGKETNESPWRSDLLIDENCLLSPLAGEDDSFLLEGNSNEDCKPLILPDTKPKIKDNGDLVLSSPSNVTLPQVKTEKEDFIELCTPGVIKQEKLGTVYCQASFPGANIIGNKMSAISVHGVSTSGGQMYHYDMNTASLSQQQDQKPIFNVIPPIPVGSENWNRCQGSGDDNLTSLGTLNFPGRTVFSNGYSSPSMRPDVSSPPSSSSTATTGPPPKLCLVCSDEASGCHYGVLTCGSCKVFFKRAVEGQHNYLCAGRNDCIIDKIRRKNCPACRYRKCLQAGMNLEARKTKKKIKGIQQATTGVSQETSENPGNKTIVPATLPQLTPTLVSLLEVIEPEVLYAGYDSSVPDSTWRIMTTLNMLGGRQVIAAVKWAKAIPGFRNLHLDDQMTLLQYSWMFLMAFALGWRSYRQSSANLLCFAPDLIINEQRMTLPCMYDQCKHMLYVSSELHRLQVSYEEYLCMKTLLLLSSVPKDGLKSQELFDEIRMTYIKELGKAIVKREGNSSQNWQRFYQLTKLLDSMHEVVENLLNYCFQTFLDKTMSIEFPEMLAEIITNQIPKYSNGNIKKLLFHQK
# [3] = target: Glucocorticoid receptor (Homo sapiens) (UniProt P04150); assay: GR-EFC Redistribution (AID 451; calls by dose curve; note: potency is the fitted concentration of half-maximal effect); conditions: CHO-K1 GR-EFC translocation, beta-gal luminescence, 2 h
# Outline: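 CHO-K1 cells expressing nuclear EA and GR-ED fragments of b-gal; compounds titrated up to 46 uM final, 2 h at 37 C. GR nuclear translocation read as complemented b-gal luminescence after 1 h RT detection.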
# [4] = target: 3',5'-cyclic-AMP phosphodiesterase 4B (Homo sapiens) (UniProt Q07343); assay: qHTS Assay for Inhibitors of PDE-IV (AID 607; active = well fitted activation curve with a large enough effect in the main read-out, with a control signal flat, not every such curve was filed as active; note: % of control where 0% means no effect)
# Chain of 3',5'-cyclic-AMP phosphodiesterase 4B (Homo sapiens) (Q07343 whole entry, looked up): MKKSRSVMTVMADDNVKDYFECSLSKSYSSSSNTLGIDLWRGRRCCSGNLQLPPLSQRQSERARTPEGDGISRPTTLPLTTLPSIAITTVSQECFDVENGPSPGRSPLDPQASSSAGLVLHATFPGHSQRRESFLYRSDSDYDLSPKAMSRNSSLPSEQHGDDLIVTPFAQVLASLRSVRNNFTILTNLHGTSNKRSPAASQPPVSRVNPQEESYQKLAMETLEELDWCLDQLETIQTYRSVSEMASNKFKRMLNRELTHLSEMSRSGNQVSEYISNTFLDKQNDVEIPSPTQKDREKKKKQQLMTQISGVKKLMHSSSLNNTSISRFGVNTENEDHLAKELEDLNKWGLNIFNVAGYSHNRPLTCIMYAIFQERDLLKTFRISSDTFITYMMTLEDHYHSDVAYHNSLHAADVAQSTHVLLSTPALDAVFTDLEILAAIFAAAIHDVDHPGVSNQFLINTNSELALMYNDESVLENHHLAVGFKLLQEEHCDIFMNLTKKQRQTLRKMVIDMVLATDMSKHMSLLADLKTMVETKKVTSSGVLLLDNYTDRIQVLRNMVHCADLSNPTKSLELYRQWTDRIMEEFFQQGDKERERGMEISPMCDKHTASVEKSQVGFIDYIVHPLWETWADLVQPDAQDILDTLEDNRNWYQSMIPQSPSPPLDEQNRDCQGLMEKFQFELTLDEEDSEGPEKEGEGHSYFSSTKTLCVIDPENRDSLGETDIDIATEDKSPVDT
# Outline: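 HEK293 ACTOne cells with CNG channel (1000/well), endogenous PDE4; membrane potential dye, compounds up to 22.9 uM final. Fluorescence Ex 535/Em 590; RO 20-1724 (100 uM final) as reference.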
# [5] = qHTS Assay for Lipid Storage Modulators (AID 1519; calls by dose curve; note: potency is the fitted concentration of half-maximal effect); conditions: Drosophila S3 cells, BODIPY lipid droplet/cell ratio, laser cytometry, cells loaded with oleic acid
# Outline: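 Cells seeded at 5,000 per well were treated with compounds over a concentration series and loaded with oleic acid (400 uM, as added). Lipid droplet fluorescence (488 nm excitation, 500-530 nm channel) was read by laser-scanning cytometry and normalized to 20 uM Triacsin C.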
# [6] = target: Lysosomal acid glucosylceramidase (Homo sapiens) (UniProt P04062); assay: Glucocerebrosidase-p2 (AID 348; in the data active = potency below about 10 µM; note: potency is the fitted concentration of half-maximal effect); conditions: purified GBA, blue fluorogenic substrate, 40 min
# Chain of Lysosomal acid glucosylceramidase (Homo sapiens) (P04062 whole entry, looked up): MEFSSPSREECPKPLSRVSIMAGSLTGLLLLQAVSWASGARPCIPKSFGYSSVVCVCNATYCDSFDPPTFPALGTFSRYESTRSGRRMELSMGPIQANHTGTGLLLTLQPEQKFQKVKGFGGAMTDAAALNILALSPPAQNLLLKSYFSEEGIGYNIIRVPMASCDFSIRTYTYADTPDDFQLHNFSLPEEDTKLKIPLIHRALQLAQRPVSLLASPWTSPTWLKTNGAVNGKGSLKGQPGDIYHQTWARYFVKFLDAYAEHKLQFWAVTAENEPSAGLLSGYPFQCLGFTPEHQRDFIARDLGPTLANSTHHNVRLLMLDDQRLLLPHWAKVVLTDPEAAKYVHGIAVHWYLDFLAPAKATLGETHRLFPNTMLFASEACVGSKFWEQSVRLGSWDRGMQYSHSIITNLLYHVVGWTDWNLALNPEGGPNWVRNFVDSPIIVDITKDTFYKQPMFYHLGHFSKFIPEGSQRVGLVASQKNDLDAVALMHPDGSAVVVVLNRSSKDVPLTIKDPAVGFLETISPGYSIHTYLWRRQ
# Outline: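 Compounds titrated from 0.6 nM upwards against 0.2 nM enzyme in pH 5.9 citric acid/KH2PO4, taurocholate, tween-20; blue fluorogenic substrate 80 uM, 40 min room temperature, stopped and read Ex 365/Em 440 for AC50.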
# [7] = target: Cytochrome P450 1A2 (Homo sapiens) (UniProt P05177); assay: p450-cyp1a2 (AID 410; calls by dose curve; note: potency is the fitted concentration of half-maximal effect)
# Outline: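 Inhibition was calculated relative to 57 uM furafylline (full inhibition). The reaction used human CYP1A2 at 20nM with Luciferin-ME at its Km, 100uM, driven by an NADPH-regenerating system for 60 min at room temperature.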
# [8] = NFAT Signaling Pathway (AID 444; active = well fitted curve in either direction with a large enough effect, not every such curve was filed as active;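 note: carbachol stimulus at about its EC50 of 1 µM final; % is set by controls: 0 for no effect and ±100 for the full control effect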); conditions: Jurkat NFAT-bla M1, carbachol, beta-lactamase ratio, 5 h; at 7.69 µM (top of the series) unless noted
# Outline: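 Jurkat cells with NFAT-driven β-lactamase reporter and co-expressed M1 receptor, stimulated with carbachol (final 1 uM, ~EC50), compound titration, 5 h at 37 °C. CCF4 loaded 1 h at RT; 460/530 nm ratio gave %activity and AC50.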
# [9] = Stat Signaling Pathway (AID 446; active = well fitted curve in either direction with a large enough effect, not every such curve was filed as active;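 note: ME-180 cervical cancer cells given 40 pM IL-6 alongside compound; SIE-controlled beta-lactamase reporter measured as 460/530 nm FRET emission ratio; % is set by controls: 0 for no effect and ±100 for the full control effect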); conditions: ME-180 SIE beta-lactamase reporter, IL-6 stimulated, 5 h; at 7.69 µM (top of the series) unless noted
# Outline: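 ME-180 cells carrying a SIE-driven beta-lactamase reporter are stimulated with 40 pM IL-6 for 5 h at 37C in the presence of compound. The 460/530 nm FRET substrate ratio is read after 2.5 h at RT. Data are normalised to 300 pM IL-6 and to 125 nM JAK inhibitor controls.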
# [10] = target: Mitogen-activated protein kinase 10 (Mus musculus) (UniProt Q61831); assay: JNK3 AlphaScreen Assay (AID 530; active = well fitted curve in either direction with a large enough effect, not every such curve was filed as active;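 note: kinase came from lysate of stimulated human HepG2 cells; signal reports phosphorylation of biotinylated GST-cJun 1-79 at Ser73 with 10 µM ATP; % is set by controls: 0 for no effect and ±100 for the full control effect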)
# Outline: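 qHTS format: compounds tested as titrations against IL-1beta/TNF-alpha-activated HepG2 lysate JNK3 with biotin-GST-cJun substrate and 10 uM ATP at room temperature. Loss of anti-phospho-cJun AlphaScreen signal indicates inhibition.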
# [11] = target: Cytochrome P450 3A4 (Homo sapiens) (UniProt P08684); assay: qHTS Assay for Inhibitors and Substrates of Cytochrome P450 3A4 (AID 884); note: nearly all actives have a fitted effect of over 50% in size; note: potency is the fitted concentration of half-maximal effect
# Chain of Cytochrome P450 3A4 (Homo sapiens) (P08684 whole entry, looked up): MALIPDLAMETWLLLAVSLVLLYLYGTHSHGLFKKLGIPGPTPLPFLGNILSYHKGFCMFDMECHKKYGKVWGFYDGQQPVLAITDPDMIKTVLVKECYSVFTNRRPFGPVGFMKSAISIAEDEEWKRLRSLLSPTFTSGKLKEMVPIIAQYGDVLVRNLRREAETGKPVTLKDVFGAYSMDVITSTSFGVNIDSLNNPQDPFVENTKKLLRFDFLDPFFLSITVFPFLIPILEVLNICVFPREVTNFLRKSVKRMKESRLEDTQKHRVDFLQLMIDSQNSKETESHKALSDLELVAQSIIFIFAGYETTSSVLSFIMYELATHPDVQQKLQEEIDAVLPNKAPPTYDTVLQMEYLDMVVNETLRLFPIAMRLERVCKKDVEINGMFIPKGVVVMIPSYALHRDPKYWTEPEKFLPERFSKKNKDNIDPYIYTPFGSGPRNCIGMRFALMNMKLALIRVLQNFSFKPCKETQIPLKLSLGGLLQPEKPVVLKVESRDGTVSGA
# Outline: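 20 nM human CYP3A4 with 25 uM Luciferin-PPXE (at KM) in 200 mM KPO4, preincubated 10 min with compound; NADPH regeneration started a 60 min RT reaction. Luciferin detected by luminescence, normalized to 57 uM ketoconazole as full inhibition.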
# [12] = target: Dual specificity protein kinase CLK4 (Homo sapiens) (UniProt Q9HAZ1); assay: qHTS Assay for Inhibitors of CDC-like Kinase 4 (Kinase-Glo Assay) (AID 1770); note: % is set by controls: 0 for no effect and ±100 for the full control effect; nearly all actives have a fitted effect of over 65% in size
# Chain of Dual specificity protein kinase CLK4 (Homo sapiens) (Q9HAZ1 whole entry, looked up): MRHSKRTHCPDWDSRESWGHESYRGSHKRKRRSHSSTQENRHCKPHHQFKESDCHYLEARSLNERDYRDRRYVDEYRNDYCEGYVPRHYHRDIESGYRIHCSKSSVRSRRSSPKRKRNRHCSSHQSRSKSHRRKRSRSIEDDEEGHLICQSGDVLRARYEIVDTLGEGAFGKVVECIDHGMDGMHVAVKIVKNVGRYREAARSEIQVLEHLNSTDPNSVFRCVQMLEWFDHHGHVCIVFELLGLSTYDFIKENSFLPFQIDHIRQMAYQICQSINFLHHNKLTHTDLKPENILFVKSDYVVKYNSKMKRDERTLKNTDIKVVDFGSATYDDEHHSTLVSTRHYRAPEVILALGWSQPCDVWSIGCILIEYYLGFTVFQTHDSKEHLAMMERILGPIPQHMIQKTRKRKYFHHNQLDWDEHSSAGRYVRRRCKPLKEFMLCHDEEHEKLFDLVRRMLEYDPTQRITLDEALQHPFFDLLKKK
# Outline: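 Inhibition was judged from remaining ATP, measured by Ultra-Glo luciferase bioluminescence after Clk4 (25 nM) had acted on RS peptide at 1 uM ATP for 4.5 hours, room temperature.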
# [13] = target: Dual specificity protein kinase CLK4 (Homo sapiens) (UniProt Q9HAZ1); assay: qHTS Assay for Inhibitors of CDC-like Kinase 4 (ADP-Glo Assay) (AID 1771); note: % is set by controls: 0 for no effect and ±100 for the full control effect; nearly all actives have a fitted effect of over 70% in size
# Outline: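 Kinase reaction: Clk4 at 25 nM, RS repeat peptide substrate at 100 uM, ATP at 1 uM, 1 hr, room temperature. Product ADP detected as luciferase signal via ADP-Glo.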
# [14] = target: Dual specificity protein kinase CLK4 (Homo sapiens) (UniProt Q9HAZ1); assay: qHTS Assay for Inhibitors of CDC-like Kinase 4 (ADP-FP Assay) (AID 1795);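 note: recombinant human CLK4 phosphorylating RS repeat peptide at 1 µM ATP; % is set by controls: 0 for no effect and ±100 for the full control effect; nearly all actives have a fitted effect of over 60% in size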
# Outline: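 Inhibition of ADP formation by 6.25 nM Clk4 is measured using 1 uM ATP and 100 uM RS repeat peptide over one hour. Produced ADP displaces a fluorescent tracer from antibody, lowering polarization.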
# [15] = target: Ubiquitin carboxyl-terminal hydrolase 1 (Homo sapiens) (UniProt O94782); assay: Inhibitors of USP1/UAF1: Pilot qHTS (AID 504865);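 note: rhodamine fluorescence freed from ubiquitin-rhodamine substrate followed over time; top concentration of the series differs between compounds; % is set by controls: 0 for no effect and ±100 for the full control effect; nearly all actives have a fitted effect of over 35% in size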
# Chain of Ubiquitin carboxyl-terminal hydrolase 1 (Homo sapiens) (O94782 whole entry, looked up): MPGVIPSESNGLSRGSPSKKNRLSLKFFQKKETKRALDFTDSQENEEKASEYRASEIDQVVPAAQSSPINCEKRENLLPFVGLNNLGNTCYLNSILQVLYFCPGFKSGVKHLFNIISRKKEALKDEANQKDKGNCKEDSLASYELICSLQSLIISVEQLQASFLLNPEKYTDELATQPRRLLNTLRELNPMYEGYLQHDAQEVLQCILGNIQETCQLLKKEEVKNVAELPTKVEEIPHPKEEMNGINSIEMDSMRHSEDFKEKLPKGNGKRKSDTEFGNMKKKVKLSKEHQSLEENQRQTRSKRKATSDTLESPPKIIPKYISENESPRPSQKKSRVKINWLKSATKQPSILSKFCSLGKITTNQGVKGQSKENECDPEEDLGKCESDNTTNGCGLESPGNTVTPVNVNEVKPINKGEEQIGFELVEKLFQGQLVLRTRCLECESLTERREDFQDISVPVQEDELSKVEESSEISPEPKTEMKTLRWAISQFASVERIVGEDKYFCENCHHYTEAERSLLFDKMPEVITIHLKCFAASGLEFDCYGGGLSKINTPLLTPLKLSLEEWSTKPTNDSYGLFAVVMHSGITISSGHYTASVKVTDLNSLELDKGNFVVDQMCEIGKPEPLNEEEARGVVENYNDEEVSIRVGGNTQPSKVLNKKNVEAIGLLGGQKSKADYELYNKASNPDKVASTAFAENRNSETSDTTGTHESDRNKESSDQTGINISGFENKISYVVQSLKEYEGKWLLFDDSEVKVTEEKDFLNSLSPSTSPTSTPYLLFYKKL
# Outline: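 Kinetic fluorescence assay: 1nM USP1/UAF1, 15 min compound preincubation, then 150nM Ub-Rho; 480/540 nm.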
# [16] = Confirmation and Secondary Assay for Modulators of Hemoglobin Beta Chain Splicing at IVS2 654 locus (AID 910);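 note: HeLa cells stably carrying EGFP split by mutant beta-globin IVS2-654 intron; % of control where 0% means no effect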
# Outline: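 HeLa cells stably expressing EGFP interrupted by β-globin IVS2-654 intron, seeded overnight in Opti-MEM/2% FCS, then treated 2 days at 37 °C. Restored splicing read as total peak GFP intensity per well by laser scanning cytometry (488 nm excitation, 500–520 nm emission); 500 nM antisense PNA as control.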
# [17] = Confirmation and Secondary Assay for Modulators of Hemoglobin Beta Chain Splicing at IVS2 705 locus (AID 930);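 note: HeLa cells stably expressing the EGFP-705 splicing reporter; GFP fluorescence per well restored by corrected splicing of the IVS2-705 intron in EGFP; % of control where 0% means no effect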
# Outline: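 HeLa IVS2-705 EGFP reporter cells, 500/well, compound 2 d at 37C; correct splicing yields fluorescent EGFP. Control: 500 nM antisense PNA. Read-out: total peak GFP intensity.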
# [18] = target: Rap guanine nucleotide exchange factor 3 (Homo sapiens) (UniProt O95398); assay: Confirmatory qHTS for agonist of cAMP-regulated guanine nucleotide exchange factor 3 (EPAC1) (AID 1645881);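 note: EPAC1 catalysed release of BODIPY-GDP from Rap1B seen as fluorescence loss; 100% = effect of cAMP agonist control; nearly all actives have a fitted effect of over 75% in size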
# Chain of Rap guanine nucleotide exchange factor 3 (Homo sapiens) (O95398 whole entry, looked up): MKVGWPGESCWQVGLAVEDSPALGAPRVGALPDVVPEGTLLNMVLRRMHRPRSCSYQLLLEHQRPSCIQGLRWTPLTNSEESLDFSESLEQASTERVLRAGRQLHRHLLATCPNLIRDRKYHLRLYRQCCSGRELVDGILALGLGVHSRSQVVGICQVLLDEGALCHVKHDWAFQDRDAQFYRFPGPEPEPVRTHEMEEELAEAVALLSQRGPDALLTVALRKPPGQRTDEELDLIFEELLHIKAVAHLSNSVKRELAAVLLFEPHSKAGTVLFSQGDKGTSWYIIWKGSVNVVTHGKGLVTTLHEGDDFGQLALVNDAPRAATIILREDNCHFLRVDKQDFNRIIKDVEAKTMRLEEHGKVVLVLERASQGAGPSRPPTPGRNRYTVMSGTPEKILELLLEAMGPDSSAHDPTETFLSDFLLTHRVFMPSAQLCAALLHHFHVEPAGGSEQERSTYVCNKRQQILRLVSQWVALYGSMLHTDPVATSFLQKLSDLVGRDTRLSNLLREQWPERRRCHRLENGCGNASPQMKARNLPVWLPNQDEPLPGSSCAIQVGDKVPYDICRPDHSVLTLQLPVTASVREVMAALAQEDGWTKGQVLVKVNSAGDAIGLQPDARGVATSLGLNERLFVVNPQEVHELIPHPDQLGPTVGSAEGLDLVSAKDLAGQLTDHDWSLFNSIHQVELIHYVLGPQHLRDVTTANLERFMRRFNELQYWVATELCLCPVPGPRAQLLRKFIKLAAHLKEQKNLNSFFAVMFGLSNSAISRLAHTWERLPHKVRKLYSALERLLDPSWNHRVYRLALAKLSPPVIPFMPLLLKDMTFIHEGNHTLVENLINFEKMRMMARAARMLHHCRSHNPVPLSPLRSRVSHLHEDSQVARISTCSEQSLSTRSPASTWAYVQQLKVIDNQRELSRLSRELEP
# [19] = target: Cytochrome P450 3A4 (Homo sapiens) (UniProt P08684); assay: qHTS Assay for Activators of Cytochrome P450 3A4 (AID 885); note: nearly all actives have a fitted effect of over 65% in size
# Outline: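 Human CYP3A4 (20 nM) with Luciferin-PPXE at 25 uM (its KM) in 200 mM KPO4; 10 min compound preincubation, then NADPH regeneration and 60 min reaction at RT. Luciferin read by luminescence; normalized to 57 uM ketoconazole full inhibition.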
# [20] = measured here: cell count channel max response
# [21] = measured here: lipid channel max response
compound,measurement,setting,value
Cc1cc(/C=C\c2ccc3cc(N(C)C)ccc3[n+]2C)c(C)n1-c1ccccc1,"activity change, negative = inhibition",[1],12.4% [at 17.2 µM] (inactive)
same,Potency,[2],> 20.6 µM (inactive)
same,Potency,[3],> 20.6 µM (inactive)
same,Potency,[4],inactive
same,"activity change, negative = inhibition",[5]; at 25.7 µM (top of the series),-5.56% (inactive)
same,max response,[5]; [20],-11.1%
same,max response,[5]; [21],-18.2%
CN1CCN(c2ncc3nc(CCc4ccccc4)c(=O)n(C)c3n2)CC1,Potency,[6],> 11.4 µM (inactive)
same,"activity change, negative = inhibition",[1],14.9% (inactive)
same,Potency,[7],12.6 µM (active)
same,"activity change, negative = inhibition",[8],1.74% (inactive)
same,"activity, negative = inhibition",[9],-2.48% (inactive)
same,Potency,[2],> 9.22 µM (inactive)
same,Potency,[3],> 46 µM (inactive)
same,Potency,[10],inactive
same,Potency,[4],inactive
same,Potency,[11],inactive
same,"activity change, negative = inhibition",[5]; at 57.5 µM (top of the series),3.14% (inactive)
same,max response,[5]; [20],18.8%
same,max response,[5]; [21],18.3%
same,Potency,[12],inactive
same,Potency,[13],inactive
same,Potency,[14],inactive
same,Potency,[15],inactive
Cc1cccc2c3c(ccc12)C1=C(C(=O)C3=O)C(C)CO1 (centres undefined),Potency,[16],inactive
same,outcome,[17],inactive
same,"activity change, negative = inhibition",[5]; at 57.5 µM (top of the series),8.95% (inactive)
same,max response,[5]; [20],9.52%
same,max response,[5]; [21],20.4%
same,Potency,[18],inactive
CC(=O)OC1c2c(ccc3ccc(=O)oc23)OC(C)(C)C1OC(=O)CC(C)C (centres undefined),Potency,[19],inactive
same,Potency,[16],inactive
same,outcome,[17],inactive
same,Potency,[5],25.1 µM (active)
same,max response,[5]; [20],-23.2%
same,max response,[5]; [21],-91.6%
same,Potency,[18],inactive
Nc1c2ccccc2nc2ccccc12 (tested in a mixture with another compound),Potency,[19],inactive
same,Potency,[16],inactive
same,outcome,[17],inactive
same,"activity change, negative = inhibition",[5]; at 57.5 µM (top of the series),-15.1% (inactive)
same,max response,[5]; [20],-8%
same,max response,[5]; [21],-17.5%
same,Potency,[15],inactive
same,Potency,[18],inactive
COc1cc(O)c(C(=O)/C=C/c2ccc(OC)c(O)c2)c(OC)c1,Potency,[11],6.31 µM (active)
same,Potency,[19],inactive
same,Potency,[16],inactive
same,outcome,[17],inactive
same,"activity change, negative = inhibition",[5]; at 57.5 µM (top of the series),-24.7% (inactive)
same,max response,[5]; [20],-3.92%
same,max response,[5]; [21],-25.6%
same,Potency,[18],inactive
CNC(=O)[C@H]1O[C@@H](n2cnc3c(N)ncnc32)[C@H](O)[C@H]1O,"activity change, negative = inhibition",[5]; at 57.5 µM (top of the series),-1.94% (inactive)
same,max response,[5]; [20],-22.6%
same,max response,[5]; [21],-24.5%
Nc1ncnc2c1nc(Br)n2C1O[C@H]2COP(=O)(O)O[C@@H]2C1O (some centres undefined),"activity change, negative = inhibition",[5]; at 57.5 µM (top of the series),0.429% (inactive)
same,max response,[5]; [20],27.3%
same,max response,[5]; [21],29.9%
CCC(=O)OC1CCC2C3CCc4cc(O)ccc4C3CC[C@]12C (some centres undefined),Potency,[16],inactive
same,outcome,[17],inactive
same,"activity change, negative = inhibition",[5]; at 57.5 µM (top of the series),3.26% (inactive)
same,max response,[5]; [20],9.46%
same,max response,[5]; [21],15.5%
same,Potency,[18],inactive
COC(=O)c1c(C)c2c(c(C)c1O)OC(=O)c1c(C)c(Cl)c(O)c(Cl)c1O2,Potency,[19],inactive
same,Potency,[16],inactive
same,outcome,[17],inactive
same,"activity change, negative = inhibition",[5]; at 57.5 µM (top of the series),9.5% (inactive)
same,max response,[5]; [20],-4.72%
same,max response,[5]; [21],1.33%
same,Potency,[18],inactive
COc1cc(C)c(C(=O)Oc2cc(C)c(C(=O)O)c(O)c2C)c(OC)c1C,Potency,[19],inactive
same,Potency,[16],inactive
same,outcome,[17],inactive
same,"activity change, negative = inhibition",[5]; at 57.5 µM (top of the series),7.39% (inactive)
same,max response,[5]; [20],9.06%
same,max response,[5]; [21],19.2%
same,Potency,[18],inactive
C[C@@H](Oc1ccc(Oc2cnc3ccc(Cl)cc3n2)cc1)C(=O)O,"activity change, negative = inhibition",[5]; at 57.5 µM (top of the series),-0.184% (inactive)
same,max response,[5]; [20],-7.54%
same,max response,[5]; [21],-6.55%
C=C[C@](C)(O)CCC1C(=C)CC(OC(C)=O)C2C(C)(C)CCCC12C (some centres undefined),Potency,[19],inactive
same,Potency,[16],inactive
same,outcome,[17],inactive
same,"activity change, negative = inhibition",[5]; at 57.5 µM (top of the series),-0.933% (inactive)
same,max response,[5]; [20],1.16%
same,max response,[5]; [21],0.207%
same,Potency,[18],inactive

# Source: PubChem BioAssay (NCATS)
